“And” between values parts separate entries of the source, which are not always exact repeats. Equal entries are not always repeated. Hit rate of the full screen: of about 5,500 compounds, about 2,000 (36%) were called active. Inconclusive results (about 18%) are left out. Cut-off read from the data, not from the text of the source: active = normalized growth mostly below about 0.91 (no sharp cut-off); inconclusive = no clear call, values can overlap the other calls; inactive = mostly above about 0.92. The list shows a part of the results.
Assay: chemical genetic growth profiling, strain panel (AID 1159580);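 note: tested at 20 µM; growth read once vehicle control cultures reached saturation at 30 °C; 1 = growth at the plate median or of vehicle wells; lower values mean less growth of the strain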
Details: S. cerevisiae deletion strains, growth OD

Measured: normalized growth

c1ccc2c(c1)[nH]c1cnccc12
inactive: locus YAL021C, strain ccr4, active compounds read low 1.01 | locus YAL026C, strain drs2, active compounds read low 1.01 | locus YAL030W, strain snc1, active compounds read low 0.999 | locus YBL061C, strain skt5, active compounds read low 0.991 | locus YBR009C, strain hhf1, active compounds read low 1 | locus YBR021W, strain FUR4, active compounds read low 1.05 | locus YBR023C, strain chs3, active compounds read low 0.993 | locus YBR171W, strain sec66, active compounds read low 0.99 | locus YBR229C, strain ROT2, active compounds read low 1.01 | locus YBR231C, strain swc5, active compounds read low 0.999 | locus YBR279W, strain paf1, active compounds read low 1 | locus YCL011C, strain gbp2, active compounds read low 0.998 | locus YCL016C, strain dcc1, active compounds read low 0.999 | locus YCL029C, strain bik1, active compounds read low 0.975 | locus YCL061C, strain MRC1, active compounds read low 0.997 | locus YCL069W, strain vba3, active compounds read low 1 | locus YCR088W, strain abp1, active compounds read low 1 | locus YDL005C, strain med2, active compounds read low 0.989 | locus YDL035C, strain GPR1, active compounds read low 0.991 | locus YDL040C, strain nat1, active compounds read low 0.995 | locus YDL074C, strain BRE1, active compounds read low 0.977 | locus YDL101C, strain DUN1, active compounds read low 0.986 | locus YDL134C, strain PPH21, active compounds read low 1.08 | locus YDL185W, strain tfp1, active compounds read low 0.954 | locus YDL192W, strain arf1, active compounds read low 0.979 | locus YDR001C, strain nth1, active compounds read low 1 | locus YDR069C, strain doa4, active compounds read low 0.977 | locus YDR101C, strain arx1, active compounds read low 0.961 | locus YDR137W, strain rgp1, active compounds read low 0.958 | locus YDR159W, strain sac3, active compounds read low 1.01 | locus YDR162C, strain NBP2, active compounds read low 1.01 | locus YDR195W, strain ref2 0.995 | locus YDR297W, strain sur2, active compounds read low 0.999 | locus YDR318W, strain mcm21, active compounds read low 1.01 | locus YDR334W, strain swr1, active compounds read low 0.998 | locus YDR335W, strain msn5, active compounds read low 0.999 | locus YDR388W, active compounds read low 0.996 | locus YDR392W, strain spt3, active compounds read low 0.967 | locus YDR502C, strain sam2, active compounds read low 0.994 | locus YEL003W, strain gim4, active compounds read low 1 | locus YEL037C, strain rad23, active compounds read low 1.03 | locus YEL061C, strain CIN8 (second series), active compounds read low 1.01 | locus YEL061C, strain CIN8, active compounds read low 0.99 | locus YER015W, strain faa2, active compounds read low 0.982 | locus YER016W, strain bim1, active compounds read low 0.992 | locus YER110C, active compounds read low 0.964 | locus YER111C, strain swi4, active compounds read low 0.984 | locus YER155C, strain BEM2 (second series), active compounds read low 0.965 | locus YER155C, strain BEM2, active compounds read low 1 | locus YER167W, strain BCK2, active compounds read low 1.02 | locus YFR010W, strain ubp6, active compounds read low 1 | locus YGL078C, strain dbp3, active compounds read low 0.981 | locus YGL086W, strain mad1, active compounds read low 0.948 | locus YGL167C, strain pmr1, active compounds read low 0.998 | locus YGL173C, strain kem1, active compounds read low 0.997 | locus YGL227W, strain vid30, active compounds read low 0.999 | locus YGL240W, strain doc1, active compounds read low 0.991 | locus YGL248W, strain PDE1, active compounds read low 1.01 | locus YGL253W, strain hxk2, active compounds read low 1.01 | locus YGR135W, strain pre9, active compounds read low 1 | locus YGR229C, strain SMI1, active compounds read low 1.02 | locus YGR252W, strain gcn5, active compounds read low 1.19 | locus YHR013C, strain ard1, active compounds read low 1.02 | locus YHR027C, strain rpn1, active compounds read low 0.993 | locus YHR030C, strain SLT2, active compounds read low 1 and 1.03 | locus YHR079C, strain IRE1 (second series), active compounds read low 0.984 | locus YHR079C, strain IRE1, active compounds read low 1.03 | locus YHR094C, strain hxt1, active compounds read low 0.994 | locus YHR129C, strain ARP1, active compounds read low 1 | locus YHR142W, strain chs7, active compounds read low 1.01 | locus YHR200W, strain rpn10, active compounds read low 0.98 | locus YIL066C, strain RNR3, active compounds read low 1.01 | locus YIL073C, strain SPO22, active compounds read low 0.995 | locus YIL125W, strain kgd1, active compounds read low 0.992 | locus YIR030C, strain dcg1, active compounds read low 0.991 | locus YJL092W, strain hpr5, active compounds read low 0.995 | locus YJL095W, strain BCK1 (second series), active compounds read low 0.999 | locus YJL095W, strain BCK1, active compounds read low 1 and 1.01 | locus YJL115W, strain asf1, active compounds read low 0.996 | locus YJL129C, strain trk1, active compounds read low 1.01 | locus YJL134W, strain LCB3, active compounds read low 1 | locus YJL154C, strain vps35, active compounds read low 1 | locus YJL164C, strain tpk1, active compounds read low 1.01 | locus YJL166W, strain qcr8, active compounds read low 1 | locus YJL168C, strain set2, active compounds read low 0.979 | locus YJL187C, strain SWE1 (second series), active compounds read low 0.986 | locus YJL187C, strain SWE1, active compounds read low 0.995 | locus YJR043C, strain POL32, active compounds read low 1.04

— PubChem BioAssay AID1159580 (chemical genetic matrix, 2015)
